“And” between values parts separate entries of the source, which are not always exact repeats. Equal values may be shown once. About 83,000 compounds went through this panel and 20% of them were active in at least one assay; those are over-represented in the sample as a whole.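 The test compound was applied at a single concentration to cells in 96-well plates for 48 hours, and percent growth was recorded.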 A number with no mark means an inactive call. The source made the active and inactive calls. Rule for the calls: active = growth percent below 10; inactive = the rest.
Key:
Assay in all cases: NCI-60 one-dose screen, 48 h (100 = growth as untreated, 0 = no growth, -100 = all killed)
Settings in all cases: 10 µM unless noted
SR leukemia = system: SR leukemia
RPMI-8226 leukemia = system: RPMI-8226 leukemia
OVCAR-8 ovarian = system: OVCAR-8 ovarian
OVCAR-5 ovarian = system: OVCAR-5 ovarian
OVCAR-4 ovarian = system: OVCAR-4 ovarian
SK-OV-3 ovarian = system: SK-OV-3 ovarian
IGROV1 ovarian = system: IGROV1 ovarian
OVCAR-3 ovarian = system: OVCAR-3 ovarian
HS 578T breast = system: HS 578T breast
NCI/ADR-RES ovarian = system: NCI/ADR-RES ovarian

SMILES | growth (SR leukemia) | growth (RPMI-8226 leukemia) | growth (OVCAR-8 ovarian) | growth (OVCAR-5 ovarian) | growth (OVCAR-4 ovarian) | growth (SK-OV-3 ovarian) | growth (IGROV1 ovarian) | growth (OVCAR-3 ovarian) | growth (HS 578T breast) | growth (NCI/ADR-RES ovarian)
CN1CCN(Cc2ccc(NC(=O)c3cccc(C#Cc4c(N)ncc5ccc(F)cc45)c3)cc2C(F)(F)F)CC1 | -24.6% (active) | -33.6% (active) | -51.5% (active) | -57.7% (active) | -47.6% (active) | 6.69% (active) | -42.4% (active) | -57.4% (active) | -37.9% (active) | -44.7% (active)
CCC(=C(c1ccc(OCCCN(C)C)cc1)c1ccc(OCCCN(C)C)cc1)c1ccc(Cl)cc1 | -48.2% (active) | -55.4% (active) | -76.3% (active) | -89.3% (active) | -85.8% (active) | -88.2% (active) | -84.9% (active) | -84.6% (active) | -77.4% (active) | -84.9% (active)
N=C(N)SCc1c2ccccc2c(CSC(=N)N)c2ccccc12 | -11.1% (active) | 46% | 60.7% | 102% | 80.6% | 81.4% | 80.6% | 93.5% | 85.5% | 103%
CCCCC#Cc1c(/C=C(\CCCC)SCC)n(C)c(=O)[nH]c1=O | 93.4% | 85.5% | 76.8% | 99.3% | 90.7% | 106% | 73.6% | 88.5% | 95.9% | 95.6%
COc1cc(/C=N/NC(=O)CCN2c3ccccc3Sc3ccccc32)cc(OC)c1OC | 72% | 54.7% | 86.5% | 89% | 68.3% | 105% | 91.2% | 99.5% | 93.7% | 87.6%
Cc1nnc(NS(=O)(=O)c2ccc(N=Nc3ccc(N)nc3N)cc2)s1 | 94.2% and 94.5% | 105% | 107% and 116% | 98.7% and 99.3% | 110% and 105% | 111% | 123% and 108% | 124% and 105% | 121% and 105% | 102% and 106%
COc1ccc(/C=C/C(=O)c2cc3c(N)c(C(=O)Nc4ccccc4Cl)sc3nc2C)cc1 | 53.1% | 53% | 40.3% | 79% | -13% (active) | 58.5% | 26.9% | 21.1% | 10.3% | 42.9%
Cc1ccc(Cc2cnc(NC(=O)c3cc(C)oc3C)s2)cc1 | 29.7% | 73.6% | 87.7% | 67.6% | 70.2% | 84.3% | 62% | 81.4% | 82.9% | 67.4%
COC(=O)c1nc(-c2ccccc2)oc1S(=O)(=O)N(C)CCO | 8.68% (active) | 42.4% | 85.6% | 82.5% | 77.4% | 89.8% | 69.2% | 34.7% | 99.5% | 97.2%
OCc1cc(CN2CCCCC2)c(O)c2ncccc12 | 27% | 71.9% | 50.5% | 59.1% | 34.9% | 49.4% | 52.7% | 45% | 85.6% | 8.71% (active)
O/N=C(/c1ccccc1)c1ccc2c3c(cccc13)CC2 | 67% and 66.6% | 75.2% and 70.4% | 87.7% | 97.7% and 95.4% | 83.9% and 77.1% | 99.3% and 97.4% | 97.8% and 98% | 99.4% and 93.3% | 94.4% and 90.2% | 92.8% and 88.6%
CC(=O)c1c(C)nc(SCC(=O)Nc2ccc(Cl)cc2)n1-c1ccc(Cl)cc1 | 90.6% | 71.1% | 89.3% | 99.1% | 102% | 85.9% | 97.9% | 99.4% | 79.4% | 89.2%
C=C[C@]1(C)C=C2CC[C@@H]3C(C)(C)C(=O)CC[C@@]3(C)[C@@H]2CC1 | 102% | 98.3% | 103% | 111% | 102% | 111% | 11.3% | 109% | 104% | 110%
CCn1cc(C(=O)NN=C2CCCC2)c(=O)c2ccc(C)nc21 | 99.2% | 92.7% | 90% | 94% | 83.7% | 91.2% | 85% | 94.3% | 88.8% | 89.8%
CCCO/N=C/c1ccccn1 | 93.4% | 101% | 103% and 107% | 106% and 100% | 97.4% | 101% and 89.7% | 107% and 101% | 105% and 113% | 102% and 104% | 101% and 99.5%
C#CCn1cnc2cnc(Nc3cccc(NC(=O)CCl)c3)nc21 | 1.67% [6.25 µM] (active) | -14.9% [6.25 µM] (active) | 8.6% [6.25 µM] (active) | 14.8% [6.25 µM] | 13% [6.25 µM] | 15.3% [6.25 µM] | -38.1% [6.25 µM] (active) | -44.9% [6.25 µM] (active) | 10.4% [6.25 µM] | 2.34% [6.25 µM] (active)
Nc1nc(Cl)nc2c1ncn2C1OC(CO)C(O)C1O (stereo not given) | 56.8% | 104% and 96.1% | 22.9% and 29.3% | 90% and 105% | 94.4% and 87% | 41.3% and 68.1% | 78.9% and 75.1% | 86.9% | 108% | 29.6% and 40.2%
CC1(C)C(N)=Nc2cc(OCCCCN3Cc4ccccc4C3)c(OCC3CC3)cc21 | 93.4% | 100% | 76.2% | 80.3% | 82.6% | 89% | 79.4% | 78% | 88.3% | 92.6%
O=C(O)C1C2CCC1C(O)C2 (stereo not given) | 96.2% and 88.2% | 104% and 90.5% | 100% and 98.1% | 96.5% and 96.2% | 106% and 108% | 105% and 98.8% | 124% and 112% | 108% and 96.9% | 110% and 109% | 96.7% and 98.2%
CC1=CC=C(NC(=O)/C=C/c2ccccc2)CC1Nc1nccc(-c2cccnc2)n1 (stereo not given) | 15.3% | 17.2% | 61% | 96.8% | 70% | 57.6% | 54.7% | 19.9% | 44.5% | 47.6%
O=C(CN1C(=O)S/C(=C\C(Cl)=C\c2ccccc2)C1=O)NCCCn1ccnc1 | 2.18% (active) | 0.978% (active) | 12.4% | 80.1% | 43.1% | 86% | 2.87% (active) | 1.07% (active) | 51.7% | 81.2%

From PubChem BioAssay (NCI)
